Assay results taken from the supplement of paper PMC10042075.
Values joined by “and” are separate entries in the source; they are usually repeats but may differ in a detail not shown here. Equal entries are not always repeated. Structures can show the parent of a compound that is named as a salt.

System: LASCPC-01
Assay: cell viability relative to DMSO control (fraction); higher = less growth inhibition (more viable cells)
Details: 2 µM; 72 h
Description: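 High-throughput single-dose screen in the LASCPC-01 NEPC cell line in 384-well plates. Cells were treated with each compound at 2 µM for 72 h, and viability was read by CellTiter-Glo luminescence. Values are normalised to the DMSO control (compound/DMSO) from three replicates; only the 5-HT-related subset of the 7315-compound library is given.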

**Q.** With `NCCc1c[nH]c2ccc(O)cc12` [Serotonin hydrochloride] as the compound, how does the cell viability read?
**A.** Its cell viability is 0.606.

**Q.** Which cell viability does the source give for `O=c1ccc2cc3ccoc3c(O)c2o1` [Xanthotoxol] here?
**A.** Its cell viability is 1.15.

**Q.** With `COc1ccccc1N1CCNCC1` [1-(2-Methoxyphenyl)piperazine hydrochloride] as the compound, how does the cell viability read?
**A.** Its cell viability is 0.869.

**Q.** How did the cell viability turn out when `COc1ccc(C(CN(C)C)C2(O)CCCCC2)cc1` (stereo not given) [Venlafaxine hydrochloride] was run?
**A.** Its cell viability is 1.06.

**Q.** With `CN1CCC(c2c[nH]c3ccc(O)cc23)CC1` as the compound, how does the cell viability read?
**A.** The cell viability was 0.966 and 0.511.

**Q.** For `N#Cc1ccc(N2CCN(C(=O)COc3ccc4[nH]cc(CCN)c4c3)CC2)cc1` [Donitriptan monohydrochloride], which cell viability is on record?
**A.** The cell viability was 1.08.

**Q.** `CC(N)Cc1cccc(C(F)(F)F)c1` (single isomer, unassigned; (+)) [(+)-Norfenfluramine hydrochloride] was tested. Which cell viability did it give?
**A.** The cell viability was 1.09.

**Q.** How did the cell viability turn out when `COc1cc2c3c(c1OC)-c1ccccc1C[C@H]3N(C)CC2` [Nuciferine] was run?
**A.** Its cell viability is 0.818.

**Q.** For `CN1C(=O)COc2c(C(=O)NC3CN4CCC3CC4)cc(Cl)cc21` (stereo not given) [Azasetron hydrochloride], which cell viability is on record?
**A.** The cell viability was 1.44.

**Q.** For `c1ccc2c(N3CCNCC3)cccc2c1` [1-(1-Naphthyl)piperazine hydrochloride], which cell viability is on record?
**A.** Its cell viability is 1.08.

**Q.** With `NCCc1c[nH]c2ccccc12` [Tryptamine hydrochloride] as the compound, how does the cell viability read?
**A.** The cell viability was 0.96.

**Q.** With `CN1C[C@H](CNC(=O)OCc2ccccc2)C[C@@H]2c3cccc4c3c(cn4C)C[C@H]21` [Metergoline] as the compound, how does the cell viability read?
**A.** Its cell viability is 0.997.

**Q.** With `CN1CCN(c2nc3ccccc3nc2Cl)CC1` as the compound, how does the cell viability read?
**A.** The cell viability was 0.966.

**Q.** `COc1ccc(C(CN(C)C)C2(O)CCCCC2)cc1` (stereo not given) [Venlafaxine] was tested. Which cell viability did it give?
**A.** The cell viability was 1.04.

**Q.** How did the cell viability turn out when `C[C@H]1CNCCc2ccc(Cl)cc21` [Lorcaserin HCl] was run?
**A.** The cell viability was 1.18.

**Q.** `NCCc1c[nH]c2ccc(O)cc12` [Serotonin HCl] was tested. Which cell viability did it give?
**A.** The cell viability was 0.977.

**Q.** With `COc1ccc2[nH]cc(C3=CCNCC3)c2c1` as the compound, how does the cell viability read?
**A.** Its cell viability is 0.776.

**Q.** Which cell viability does the source give for `CN1C[C@H](C(=O)N[C@]2(C)O[C@@]3(O)[C@@H]4CCCN4C(=O)[C@H](Cc4ccccc4)N3C2=O)C[C@@H]2c3cccc4[nH]cc(c34)C[C@H]21` [Dihydroergotamine methanesulfonate] here?
**A.** The cell viability was 1.18.

**Q.** How did the cell viability turn out when `CN1c2ccccc2C(NCCCCCCC(=O)O)c2ccc(Cl)cc2S1(=O)=O` (stereo not given) [Tianeptine sodium] was run?
**A.** Its cell viability is 0.963.

**Q.** Which cell viability does the source give for `CC(N)Cc1c[nH]c2ccc(O)cc12` (stereo not drawn) [alpha-Methyl-5-hydroxytryptamine maleate] here?
**A.** Its cell viability is 1.03.

**Q.** For `CC[C@@H](CO)NC(=O)[C@@H]1C=C2c3cccc4c3c(cn4C)C[C@H]2N(C)C1` [Methysergide maleate], which cell viability is on record?
**A.** Its cell viability is 1.1.

**Q.** How did the cell viability turn out when `CC(N)Cc1c[nH]c2ccc(OCc3cccs3)cc12` (stereo not given) was run?
**A.** Its cell viability is 1.18.

**Q.** Which cell viability does the source give for `CN1CCC[C@@H]1Cc1c[nH]c2ccc(Nc3ncccc3[N+](=O)[O-])cc12` here?
**A.** The cell viability was 0.897.

**Q.** `COc1ccc2c(c1OC)CN1CCc3cc4c(cc3C1C2)OCO4` (stereo not given) [Tetrahydroberberine THB] was tested. Which cell viability did it give?
**A.** Its cell viability is 0.961.

**Q.** With `NCCc1c[nH]c2ccccc12` [Tryptamine] as the compound, how does the cell viability read?
**A.** Its cell viability is 1.08.

**Q.** `Clc1ccc([C@]23CNC[C@H]2C3)cc1Cl` [Amitifadine hydrochloride] was tested. Which cell viability did it give?
**A.** The cell viability was 0.896.

**Q.** For `Clc1ccc(C(OCCN2CCCCC2)c2ccccc2)cc1` (stereo not given) [Cloperastine hydrochloride], which cell viability is on record?
**A.** The cell viability was 0.924.

**Q.** For `C[C@H](N)CN1CCc2ccc(Br)cc21` [VER-3323 hemifumarate salt], which cell viability is on record?
**A.** The cell viability was 1.16.

**Q.** Which cell viability does the source give for `O=[N+]([O-])c1ccc2nc(N3CCNCC3)ccc2c1` [Quipazine,6-nitro-,maleate] here?
**A.** The cell viability was 1.04.

**Q.** Which cell viability does the source give for `CCCN(CCC)C1CCc2cccc(O)c2C1` (stereo not given) here?
**A.** Its cell viability is 0.92.

**Q.** Which cell viability does the source give for `C=C[C@H]1CN2CC[C@@]3(C(=O)Nc4ccccc43)[C@@H]2C[C@@H]1/C(=C\OC)C(=O)OC` [Isocorynoxeine] here?
**A.** Its cell viability is 0.677.

**Q.** `COc1cc(N)c(Cl)cc1C(=O)NC1CN2CCC1CC2` (stereo not given) [Zacopride hydrochloride] was tested. Which cell viability did it give?
**A.** Its cell viability is 0.366.

**Q.** How did the cell viability turn out when `NCCc1c[nH]c2ccc(C(N)=O)cc12` [5-Carboxamidotryptamine maleate] was run?
**A.** The cell viability was 1.1.

**Q.** Which cell viability does the source give for `C[N+]1(C)C2CCC1CC(OC(=O)c1c[nH]c3ccccc13)C2` (stereo not given) [3-Tropanylindole-3-carboxylate methiodide] here?
**A.** Its cell viability is 0.906.

**Q.** Which cell viability does the source give for `CN1CCN(c2cccc3[nH]c(=O)oc23)CC1` [Pardoprunox hydrochloride] here?
**A.** The cell viability was 1.03.

**Q.** `COc1ccc2[nH]cc(CCN)c2c1` [O-Methylserotonin hydrochloride] was tested. Which cell viability did it give?
**A.** The cell viability was 0.981.

**Q.** `CCCN(CCC)[C@@H]1CCc2cccc(O)c2C1` [R-(+)-8-Hydroxy-DPAT hydrobromide] was tested. Which cell viability did it give?
**A.** Its cell viability is 1.03.

**Q.** `CCCN(CCC)C1CCc2cccc(O)c2C1` (stereo not given) [(?-8-Hydroxy-DPAT hydrobromide] was tested. Which cell viability did it give?
**A.** The cell viability was 1.16.

**Q.** How did the cell viability turn out when `O=S1(=O)N(CCN2CC=C(c3c[nH]c4cc(F)ccc34)CC2)c2cccc3c2N1CCC3` was run?
**A.** Its cell viability is 0.982.

**Q.** `Cc1[nH]c2ccc(O)cc2c1CCN` [2-Methyl-5-hydroxytryptamine maleate] was tested. Which cell viability did it give?
**A.** Its cell viability is 0.982.
